From PubChem BioAssay (NCI)
This is part of a sample that, as a whole, favours compounds with a hit. Of some 79,000 tested, about 15% had one in any assay. The source made the active and inactive calls. No stated cut-off is given here; in the data, active means growth inhibition above about 70%; inactive means the rest.

Assays:
[1] = NCI Yeast Anticancer Drug Screen. Data for the rad52 strain (AID 147);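 further: 0% = growth of vehicle-treated control cultures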; details: S. cerevisiae rad52 mutant growth inhibition, hits give high values
In short: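 Read-out: growth inhibition versus vehicle-treated controls. Cells were a DNA repair-deficient yeast strain treated with compounds.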

[2] = NCI Yeast Anticancer Drug Screen. Data for the wt1 strain (AID 149);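 further: 0% = growth of vehicle-treated wt1 cultures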; details: S. cerevisiae wt1 strain (SPY 50644) growth inhibition, hits give high values
In short: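 wt1 strain grown with compound or vehicle; inhibition taken from the growth difference.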

[3] = NCI Yeast Anticancer Drug Screen. Data for the rad50EPP+ strain (AID 151);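 further: 0% = growth of vehicle-treated control cultures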; details: S. cerevisiae rad50 mutant strain, hits give high values
In short: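 Growth inhibition read against vehicle controls in rad50EPP+ yeast, a strain altered in DNA damage repair, after compound exposure.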

[4] = NCI Yeast Anticancer Drug Screen. Data for the mgt1 strain (AID 153); details: S. cerevisiae mgt1 mutant growth inhibition, hits give high values
In short: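 mgt1 yeast grown with test compound; read-out is growth inhibition versus vehicle-treated cultures.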

[5] = NCI Yeast Anticancer Drug Screen. Data for the rad50 strain (AID 155);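 further: 0% = growth of vehicle-only cultures of the same strain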; details: S. cerevisiae rad50 strain growth inhibition, hits give high values
In short: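 DNA repair mutant yeast, compound exposure, growth read-out; inhibition is taken relative to vehicle.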

[6] = NCI Yeast Anticancer Drug Screen. Data for the mec2-1 strain (AID 157); details: S. cerevisiae mec2-1 strain, hits give high values
In short: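 Yeast mec2-1 mutant treated with compound. Readout: growth inhibition vs vehicle controls.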

[7] = NCI Yeast Anticancer Drug Screen. Data for the rad14 strain (AID 159);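 further: 0% = growth of vehicle-treated control cultures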; details: S. cerevisiae rad14 strain growth inhibition, hits give high values
In short: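 DNA repair-defective yeast, compound-exposed; % growth inhibition derived by comparison with vehicle-treated controls.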

[8] = NCI Yeast Anticancer Drug Screen. Data for the sgs1 mgt1 strain (AID 161);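 further: 0% = growth of cultures given vehicle only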; details: S. cerevisiae sgs1 mgt1 strain, hits give high values
In short: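 Read-out: growth inhibition vs vehicle controls. Cells: mutant yeast strain deficient in DNA damage repair.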

[9] = NCI Yeast Anticancer Drug Screen. Data for the CLN2oe strain (AID 163);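 further: 0% = growth of vehicle-only control cultures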; details: S. cerevisiae CLN2oe strain, hits give high values
In short: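 Read-out: yeast growth inhibition, expressed relative to vehicle-only controls. The strain bears an engineered cell-cycle alteration.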

[10] = NCI Yeast Anticancer Drug Screen. Data for the cln2 rad14 strain (AID 165);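 further: 0% = growth equal to vehicle treated cultures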; details: S. cerevisiae cln2 rad14 strain, hits give high values
In short: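 cln2 rad14 yeast strain; compound exposure; growth inhibition read vs vehicle controls.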

[11] = NCI Yeast Anticancer Drug Screen. Data for the bub3 strain (AID 167); details: S. cerevisiae bub3 mutant strain, hits give high values
In short: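 In this screen, a yeast mutant lacking normal mitotic checkpoint function is challenged with compound. Relative growth versus vehicle gives the inhibition value.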

[12] = NCI Yeast Anticancer Drug Screen. Data for the wt2 strain (AID 169);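 further: 0% = growth of vehicle-treated yeast cultures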; details: S. cerevisiae wt2 strain growth inhibition, hits give high values
In short: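 Read-out: growth inhibition versus vehicle-treated control cultures after compound exposure of the yeast strain.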

[13] = NCI Yeast Anticancer Drug Screen. Data for the mlh1 strain (AID 171);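 further: 0% = growth of vehicle-treated control cultures of the same strain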; details: S. cerevisiae mlh1 strain growth inhibition, hits give high values
In short: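 Read-out: growth inhibition versus vehicle controls. Strain: engineered yeast with a defined DNA repair or cell cycle defect, compound-treated.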

[14] = NCI Yeast Anticancer Drug Screen. Data for the sgs1 strain (AID 173);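 further: 0% = growth of vehicle-only control cultures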; details: S. cerevisiae sgs1 mutant, hits give high values
In short: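 Read-out: yeast growth inhibition relative to vehicle controls, following compound exposure of a strain with a defined DNA repair/cell cycle alteration.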

[15] = NCI Yeast Anticancer Drug Screen. Data for the mlh1 rad18 strain (AID 175); details: S. cerevisiae mlh1 rad18 strain growth inhibition, hits give high values
In short: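 Yeast w/ defined DNA-repair lesions; compound exposure; growth vs vehicle controls → % inhibition.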

[16] = NCI Yeast Anticancer Drug Screen. Data for the rad18 strain (AID 177); details: S. cerevisiae rad18 mutant growth inhibition, hits give high values
In short: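 Readout: growth inhibition vs vehicle controls. Cells: genetically altered yeast strain, DNA repair defect.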

[17] = at 5.0 µM (retest, dose inferred, filed as 0.5)
[18] = at 50.0 µM (retest, dose inferred, filed as 5.0)

Measured: growth inhibition

O=[N+]([O-])c1ccc(N2CCC(CCCC3CCN(c4ccc([N+](=O)[O-])cc4[N+](=O)[O-])CC3)CC2)c([N+](=O)[O-])c1
active: [4]; at 100.0 µM 77% | [5]; [17] 98% | [5]; [18] 99% | [5]; at 50.0 µM 75% | [6]; [17] 99% | [6]; [18] 99% | [8]; at 50.0 µM 87.5% | [11]; at 50.0 µM 84.3% | [15]; [17] 99% | [15]; [18] 99%
inactive: [1]; at 1.2 µM -24% | [1]; at 3.7 µM -17% | [1]; at 11.0 µM -7% | [1]; at 33.0 µM 0% | [1]; at 100.0 µM 20% | [2]; at 1.2 µM -6% | [2]; at 3.7 µM -1% | [2]; at 11.0 µM 5% | [2]; at 33.0 µM 11% | [2]; at 100.0 µM 11% | [3]; at 1.2 µM -6% | [3]; at 3.7 µM -14% | [3]; at 11.0 µM -17% | [3]; at 33.0 µM -4% | [3]; at 100.0 µM 18% | [4]; at 1.2 µM -18% | [4]; at 3.7 µM -4% | [4]; at 11.0 µM 0% | [4]; at 33.0 µM 10% | [5]; at 1.2 µM 7% | [5]; at 3.7 µM 1% | [5]; at 11.0 µM 4% | [5]; at 33.0 µM 12% | [5]; at 100.0 µM 31% | [6]; at 1.2 µM -35% | [6]; at 3.7 µM -27% | [6]; at 11.0 µM -22% | [6]; at 33.0 µM -20% | [6]; at 50.0 µM 48.5% | [6]; at 100.0 µM -8% | [7]; at 1.2 µM -32% | [7]; at 3.7 µM -27% | [7]; at 11.0 µM -13% | [7]; at 33.0 µM -16% | [7]; at 100.0 µM 19% | [8]; [17] -41% | [8]; [18] 51% | [9]; at 1.2 µM -8% | [9]; at 3.7 µM -3% | [9]; at 11.0 µM 3% | [9]; at 33.0 µM -19% | [9]; at 100.0 µM 7% | [10]; [17] 10% | [10]; [18] 50% | [10]; at 50.0 µM 46.2% | [11]; at 1.2 µM -17% | [11]; at 3.7 µM -24% | [11]; [17] 6% | [11]; at 11.0 µM -32% | [11]; at 33.0 µM -6% | [11]; [18] 47% | [11]; at 100.0 µM -4% | [12]; at 1.2 µM -15% | [12]; at 3.7 µM -21% | [12]; at 11.0 µM -9% | [12]; at 33.0 µM 8% | [12]; at 100.0 µM 39% | [13]; at 1.2 µM -19% | [13]; at 3.7 µM -25% | [13]; at 11.0 µM -21% | [13]; at 33.0 µM -24% | [13]; at 100.0 µM 32% | [14]; at 1.2 µM -24% | [14]; at 3.7 µM -17% | [14]; at 11.0 µM -15% | [14]; at 33.0 µM 21% | [14]; at 100.0 µM 52% | [15]; at 50.0 µM 68.3% | [16]; at 1.2 µM -24% | [16]; at 3.7 µM -25% | [16]; at 11.0 µM -14% | [16]; at 33.0 µM -5% | [16]; at 100.0 µM 4%
